An excerpt weighted towards active compounds, which were near 7.2% of everything screened.
HCV inhibitor – HCV inhibition | 340,000 compounds, 3.4% hits | Huh7.5.1 HCVcc-Cre infection, luciferase reporter, 44 h | Potency, µM (titrated, usually from 41.8 µM), actives largely listed as inhibitors | AID 651820
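HCVcc-Cre virus at an moi near 0.5 was added right after compound to cells cultured 4 h from seeding (1,000 cells/well). Luciferase activity was determined 44 h later, 15 min after substrate addition at RT.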
FMDV antiviral – antivirals against foot and mouth disease virus | FMDV antiviral cell-based qHTS | Potency, µM (highest dose often 57.9 µM), hits mostly inhibitors | 410,000 compounds, 1.2% hits | AID 1159524; calls by dose curve; tested in HEK293T cells; also: read-out not given here; nearly all actives have a fitted effect of over 45% in size
Marburg entry inh – blocks Marburg virus binding to or entry into cells | Potency, µM (top dose mostly 37.8 µM), hits mostly inhibitors | 300,000 compounds, 1.8% hits | Marburg virus pseudotyped entry inhibition, cell reporter; calls by dose curve; tested in HEK293 cells
Sm TGR block – S. mansoni TGR enzyme inhibition; Potency, µM (titrated, usually from 114 µM), most hits filed as inhibitors; AID 485364; purified TGR, DTNB reduction, TNB absorbance 405 nm; Q962Y6; 360,000 compounds, 3% hits; also: nearly all actives have a fitted effect of over 60% in size
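Kinetic colorimetric format: TGR-catalysed, NADPH-driven DTNB reduction monitored via TNB absorbance. Enzyme dispensed at 20 nM; compound exposure 15 min at room temperature before reaction start.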
RE007 growth inh – less growth of the S. pombe RE007 Vpr strain; AID 651644; S. pombe RE007 Vpr strain, BacTiter-Glo ATP luminescence, 24 h; 360,000 compounds, 0.21% hits; Potency, µM (doses to about 92.2 µM), hits mostly inhibitors; active = well fitted falling curve with a large enough effect; inconclusive = small, poorly fitted or top-dose-only effect; inactive = no such curve, though single readings can be large or run the other way; also: nearly all actives have a fitted effect of over 50% in size
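Fission yeast RE007 carrying one integrated HIV-1 vpr copy, seeded at OD 0.01 in PMG+AL medium with 23 nL pinned compound. Grown 24 h at 30 degrees; viability read by BacTiter-Glo luminescence after 5 min.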
Lassa entry inh – inhibitors of Lassa virus binding or cell entry | Lassa virus pseudotype entry inhibition, cell reporter | Potency, µM (doses to about 37.9 µM), most hits filed as inhibitors | 300,000 compounds, 1.2% hits; calls by dose curve; tested in HEK293 cells; also: nearly all actives have a fitted effect of over 50% in size
Hits are given with their value; i = inactive; ? = inconclusive; nt = no result shown; [ ] = remark or other dose. Unless noted, calls follow the shape of the dose curve; as a rule, active = well fitted curve in the direction sought with a large enough effect; inconclusive = small, poorly fitted or top-dose-only effect, or another doubt; inactive = no such curve, though single readings can be large; an effect the other way counts as inactive or inconclusive.

SMILES | HCV inhibitor | FMDV antiviral | Marburg entry inh | Sm TGR block | RE007 growth inh | Lassa entry inh
CCC(=O)N1CCc2cc(S(=O)(=O)NC(Cc3ccccc3)C(=O)NCc3cccc(OC)c3)ccc21 (stereo unspecified) | nt | i | i | i | nt | ?
COc1ccc(-c2nnc(SCC(=O)NCc3ccco3)o2)cc1 | i | nt | i | ? | i | i
Nc1nc2ccccc2n1Cc1ccc(Cl)c(Cl)c1 | i | ? | 10µM | i | i | i
O=C(CSc1nnc(-c2ccc(S(=O)(=O)N3CCCC3)cc2)o1)NCc1ccco1 | i | i | i | 45µM | i | i
CN(Cc1cccc(Cl)c1Cl)C(=O)c1ccccc1SCC(=O)N1CCCC1 | 22µM | i | ? | nt | i | i
O=C(CCc1ccccc1)NCC1(c2ccccc2)CCCC1 | i | i | 5.62µM | i | i | ?
COc1ccc(CNC(=O)CN2C(=O)c3cccnc3Oc3ccc(C)cc32)cc1 | nt | i | nt | i | nt | ?
C/C(=N\NC(=O)c1ccc(-c2ccccc2)cc1)c1ccco1 | i | i | i | i | i | i
Cc1cc(Br)ccc1OCCCCNC(C)(C)C | 12.6µM | i | ? | i | i | i
CCCC[C@@H]1CN2[C@H](c3ccc(Br)cc3)[C@H](C)CC[C@H]2C(=O)O1 | nt | nt | i | nt | nt | nt
COc1ccc(/C=C2/CSC/C(=C/c3ccc(OC)c(OC)c3)C2=O)cc1OC | ? | 3.5µM | 3.5µM | nt | i | 3.2µM
Cc1c(O)ccc(/C=N/Nc2nc(-c3cccnc3)nc3ccccc23)c1O | 25µM | i | nt | i | i | nt
Cc1ccc(-n2nc(CO)c(C(=O)NCc3cccnc3)n2)cc1C | nt | i | ? | i | nt | ?
CC(C)NC(=O)c1cnn2c1NC(c1cccs1)CC2C(F)(F)F (stereo unspecified) | 2.8µM | i | i | i | i | i
Cn1c(SCC(=O)Nc2cc(Cl)cc(Cl)c2)nnc1-c1ccc2nonc2c1 | i | ? | i | 18µM | i | ?
CCOC(=O)C1c2cccc(O)c2CCN1C(C)=O (stereo unspecified) | nt | i | nt | nt | i | nt
O=S(=O)(c1cccc2c(I)cccc12)N1CCCNCC1 | nt | i | ? | nt | nt | ?
COc1ccccc1C(=O)N/C(=N/c1nc(C)cc(C)n1)Nc1ccccc1 | 8.9µM | i | ? | i | ? | i
Cc1cc(NC2CCCC2)n2ncc(-c3ccccc3)c2n1 | ? | 39.8µM | ? | i | i | ?
N#C[C@@H](C(=O)NC1CCCCC1)c1nc2ccccc2nc1N1CCN(c2ccccc2F)CC1 | nt | nt | i | nt | nt | nt
CC(C)Oc1ccc(C(=O)NC(=S)Nc2ccc(Cl)c(C(=O)O)c2)cc1 | i | i | ? | 40µM | i | i
Cc1cc(C)nc(SCC(=O)NCc2ccco2)n1 | i | i | i | 56µM | i | i
CCOCCc1nn2c(=O)cc(COC(=O)COc3ccc(C)c(C)c3)nc2s1 | nt | i | nt | i | nt | i
CCOC(=O)C1CCN(C(c2cccnc2)c2c(NC(=O)c3ccco3)sc(C)c2C)CC1 (stereo unspecified) | 6.3µM | 25µM | ? | 7.9µM | i | ?
O=C(Nc1ccc(NC(=S)NC(=O)c2ccccc2Cl)cc1)c1cccc(Cl)c1 | 25µM | i | ? | nt | i | ?
SMILES | HCV inhibitor | FMDV antiviral | Marburg entry inh | Sm TGR block | RE007 growth inh | Lassa entry inh
COc1cccc(CNCc2ccc(OC)cc2OC)c1 | i | i | nt | ? | i | nt
CN1CCc2nc(SCC(=O)OC(C)(C)C)c(C#N)cc2C1 | 3.98µM | i | ? | i | i | i
CCC(CC)NCc1ccc2c(c1)c1ccccc1n2CC | 12.6µM | i | ? | i | i | ?
Cc1ccccc1-c1noc(-c2ccc(NCc3cccnc3)c([N+](=O)[O-])c2)n1 | nt | i | i | i | nt | i
CCN(CC)S(=O)(=O)c1cccc(-c2nnc(SCC(=O)c3cc(C)n(C)c3C)o2)c1 | ? | ? | ? | i | i | ?
CCN(CC)S(=O)(=O)c1ccc(N2CCCCC2)c(NC(=O)/C=C/c2ccc(OC)c(OC)c2)c1 | ? | i | i | i | i | i
CCCNC(=O)c1ccc2c(c1)N=C(CCC)c1ccccc1S2 | nt | i | ? | i | nt | i
O=C(/C=C/c1ccc(Cl)cc1)N1CCN(c2ccc([N+](=O)[O-])c(N3CCOCC3)c2)CC1 | 7.9µM | 14µM | i | i | i | i
COc1cc(C=C2CCCC(=Cc3ccc(OCC4CO4)c(OC)c3)C2=O)ccc1OCC1CO1 (stereo unspecified) | nt | 11µM | nt | nt | i | nt
CCC(C)NC(=O)C1CCN(S(=O)(=O)c2ccc3c(c2)CCCN3C(C)=O)CC1 (stereo unspecified) | nt | i | nt | i | nt | i
Cc1ccc(Cn2c(-c3nonc3N)nc3ccccc32)cc1 | i | i | i | i | i | i
COc1ccccc1NC(=O)Nc1nc(CC(=O)N2CCN(c3ccccc3)CC2)cs1 | 12.6µM | ? | i | i | i | ?
COc1ccc(C)cc1Cn1c(S(C)(=O)=O)nc2ccccc21 | i | nt | i | 39.8µM | i | i
Cn1cnc([N+](=O)[O-])c1S(=O)(=O)Oc1ccc(Cl)cc1 | ? | 20µM | 11µM | nt | ? | ?
Oc1ccc(/C=C/c2cc(O)cc(O)c2)cc1 | i[8.37 µM] | ? | 3.16µM | i | i[18.4 µM] | 7.3µM
CN1C(=O)C(=Cc2ccc(N3CCCCCC3)o2)C(=O)N(C)C1=S | i | i | i | 35µM | i | i
COc1ccc(C2(CNC(=O)/C=C/c3ccco3)CCCC2)cc1OC | i | i | i | 3.55µM | i | i
CCS(=O)(=O)N1CCc2cc(C(=O)Nc3cc(OC)c(Cl)cc3OC)ccc21 | nt | i | i | i | nt | i
CCOc1ccc(OCC(O)CN2CCN(S(=O)(=O)c3cccc(C(F)(F)F)c3)CC2)cc1 (stereo unspecified) | ? | ? | i | i | i | i
COc1ccc(/C=C2\SC(c3ccc(C)cc3)=NC2=O)cc1OC | i | nt | i | i | i | i
Cc1cc(N2CCN(C(c3ccccc3)c3ccccc3)CC2)n2ncnc2n1 | i | ? | i | i | i | i
COc1ccc(CNC(=O)CSc2cccc3cccnc23)cc1 | i | i | i | i | i | i
COc1ccc(C2=C(Nc3ccc(C)c(C)c3)c3ccccc3C2=O)cc1 | nt | i | i | i | nt | i
COc1ncccc1C(=O)N1CCOc2ccc(C(O)C(c3ccccc3)c3ccccc3)cc2C1 (stereo unspecified) | nt | i | nt | nt | nt | nt
COC(=O)c1ccccc1NC(=O)c1ccccc1OC | 11µM | i | i | i | ? | i
SMILES | HCV inhibitor | FMDV antiviral | Marburg entry inh | Sm TGR block | RE007 growth inh | Lassa entry inh
CC1(C)c2[nH]c3ccccc3c2C[C@@H]2C(=O)N(Cc3ccccc3Cl)C(=O)N21 | nt | i | nt | nt | nt | nt
O=C(Cn1ncc2c3ccccc3n(Cc3ccccc3F)c2c1=O)NCc1ccccc1Cl | nt | i | i | i | nt | i
CCc1nc(CN2CCCC(C(=O)c3ccc4c5c(cccc35)CC4)C2)c(C)[nH]1 (stereo unspecified) | 10µM | ? | ? | i | i | i
COc1ccccc1N1CCN(C(=O)CN2C(=O)COc3ccc(S(=O)(=O)N4CCCC4)cc32)CC1 | nt | i | i | i | nt | i
Cc1ccccc1-c1noc(-c2ccc(Cl)cc2)n1 | i | i | ? | i | i | i
Cc1cc(SCC(=O)N/N=C/c2ccco2)nc2ccccc12 | i | i | ? | ? | i | i

From PubChem BioAssay
